VP16 counter – VP16 counterscreen qHTS for inhibitors of ROR gamma transcriptional activity. Drosophila S2 Gal4-VP16 UAS-luciferase, luminescence, 20 h. Potency, µM (doses to about 53.6 µM), hits mostly inhibitors. hit rate 3.5% among 310,000;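 also: Gal4-VP16 expression switched on by copper sulfate through the metallothionein promoter; nearly all actives have a fitted effect of over 50% in size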
DT40 TDP1 CPT – qHTS for Inhibitors of human tyrosyl-DNA phosphodiesterase 1 (TDP1): qHTS in cells in presence of CPT | chicken DT40 Tdp1-/-;hTDP1 cells + 20 nM CPT, ATP luminescence, 48 h | Potency, µM (top dose mostly 46.2 µM), most hits filed as inhibitors | hit rate 12% among 420,000 | AID 686979, 2013; also: nearly all actives have a fitted effect of over 55% in size
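Chicken DT40 Tdp1-/- cells stably complemented with human TDP1 were seeded at 400 cells/well in medium containing 20 nM camptothecin, exposed to pin-transferred compounds, and grown at 37 °C for at least 48 hr. Viability was read as ATP luminescence.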
IL1B secr inh – qHTS for Inhibitors of Inflammasome Signaling: IL-1-beta AlphaLISA Primary Screen; hit rate 4.7% among 360,000; THP-1 LPS/ATP IL-1B secretion, AlphaLISA, 16 h; active compounds read low; activity change, % at 57.5 µM; in the data active = activity change below about -50%; inconclusive = mostly about -30% to -49%
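Secreted IL-1B measured by AlphaLISA bead assay after 16 h compound exposure of THP-1 cells; compounds (final up to 57.5 uM) added 1 h before LPS (250 ng/mL) and ATP (1.25 mM) stimulation; lower signal means less secretion.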
TDP1 cell noCPT – qHTS for Inhibitors of human tyrosyl-DNA phosphodiesterase 1 (TDP1): qHTS in cells in absence of CPT; DT40 Tdp1-/- hTDP1 cells, no CPT, ATP luminescence, 48 h; Potency, µM (titrated, usually from 46.2 µM), hits mostly inhibitors; hit rate 15% among 420,000; also: nearly all actives have a fitted effect of over 55% in size
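Compound effects on proliferation are scored in DT40 Tdp1-/-;hTDP1 cells in the absence of CPT. ATP levels (CellTiter-Glo luminescence) are recorded after a ≥48 hr, 37 °C incubation.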
RORgamma inh – qHTS for inhibitors of ROR gamma transcriptional activity. Potency, µM (top dose mostly 53.6 µM), actives largely listed as inhibitors. AID 2551, 2010. Drosophila S2 Gal4-RORgamma UAS-luciferase reporter, 20 h. Nuclear receptor ROR-gamma (Mus musculus), P51450. hit rate 5.4% among 310,000; also: nearly all actives have a fitted effect of over 60% in size
Target sequence (P51450 whole entry, looked up, the tested form may be a part): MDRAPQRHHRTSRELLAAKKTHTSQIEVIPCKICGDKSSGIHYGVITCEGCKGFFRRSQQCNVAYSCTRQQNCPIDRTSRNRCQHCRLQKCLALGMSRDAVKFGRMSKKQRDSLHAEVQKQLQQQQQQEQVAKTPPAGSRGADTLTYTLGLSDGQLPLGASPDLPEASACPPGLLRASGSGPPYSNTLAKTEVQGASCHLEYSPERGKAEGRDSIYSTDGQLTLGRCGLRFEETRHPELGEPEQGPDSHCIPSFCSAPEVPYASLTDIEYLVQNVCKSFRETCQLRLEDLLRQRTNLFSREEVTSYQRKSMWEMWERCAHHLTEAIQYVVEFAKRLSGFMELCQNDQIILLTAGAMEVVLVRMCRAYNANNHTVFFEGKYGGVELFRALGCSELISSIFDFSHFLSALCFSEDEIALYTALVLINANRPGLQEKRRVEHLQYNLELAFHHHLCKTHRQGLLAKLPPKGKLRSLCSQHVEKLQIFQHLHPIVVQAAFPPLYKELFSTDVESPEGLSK
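Stably transfected Drosophila Schneider cells are the test system, with ROR gamma fused to Gal4 and luciferase under UAS control; luminescence is read after 20 hr of 700 uM copper sulfate induction at ambient temperature.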
ELG1 repair inh – qHTS screen for small molecules that inhibit ELG1-dependent DNA repair in human embryonic kidney (HEK293T) cells expressing luciferase-tagged ELG1 | Potency, µM (titrated, usually from 46.1 µM), most hits filed as inhibitors | hit rate 2.3% among 330,000 | HEK293T ELG1-luciferase reporter, luminescence, 16 h; DNA damage induced by 5-fluorouridine | AID 504467, 2011; also: nearly all actives have a fitted effect of over 55% in size
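Cells (2,000 per well) received 5-fluorouridine plus test compound or DMSO and were incubated 16 hr at 37 °C, 5% CO2. Luciferase activity was read by luminescence 30 min after ONE-Glo addition; signal suppression marked inhibition of damage-induced ELG1 function.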
Of the large screens only hits and unclear results are named; the others gave an inactive call. An excerpt weighted towards active compounds, which were near 21% of everything screened. Unless noted, calls follow the shape of the dose curve; as a rule, active = well fitted curve in the direction sought with a large enough effect; inconclusive = small, poorly fitted or top-dose-only effect, or another doubt; inactive = no such curve, though single readings can be large; an effect the other way counts as inactive or inconclusive.

COc1ccc(N(Cc2ccccc2)S(=O)(=O)c2cccc(C(=O)Nc3ncccc3C)c2)cc1	DT40 TDP1 CPT inconclusive, TDP1 cell noCPT inconclusive (no result: VP16 counter, RORgamma inh)
COc1ccc(-c2cc(NC(C)=O)c3ncc(-c4cccc(C(F)(F)F)c4)n3c2)c(OC)c1	DT40 TDP1 CPT inconclusive, TDP1 cell noCPT inconclusive (no result: VP16 counter, RORgamma inh, ELG1 repair inh)
CC(=O)Nc1ccn(C2OC(C(COC(C)=O)NC(=O)C3CCCN3C(=O)OC(C)(C)C)C(OC(C)=O)C2OC(C)=O)c(=O)n1 (stereo unspecified)	none (no result: DT40 TDP1 CPT, IL1B secr inh, TDP1 cell noCPT, ELG1 repair inh)
CCCn1cnc2sc(CC)cc2c1=O	ELG1 repair inh inconclusive
COc1ccc(-c2cc3ncc(-c4ccccc4)c(N)n3n2)cc1	VP16 counter 7.9µM, DT40 TDP1 CPT inconclusive, IL1B secr inh -55, TDP1 cell noCPT inconclusive, RORgamma inh inconclusive, ELG1 repair inh inconclusive
CCC(=O)N(CC(=O)Nc1sc(C)c(C)c1C(N)=O)C1CCCC1	DT40 TDP1 CPT 23µM, TDP1 cell noCPT 13µM
COC(=O)c1cnc(Nc2nc(C(N)Cc3ccc(Cl)cc3)cs2)nc1C(F)(F)F (stereo unspecified)	DT40 TDP1 CPT inconclusive, TDP1 cell noCPT 23.1µM (no result: VP16 counter, RORgamma inh, ELG1 repair inh)
COc1ccc(CN(CCC(c2ccccc2)C2CCOC(C)(C)C2)C(C)=O)cc1 (stereo unspecified)	DT40 TDP1 CPT inconclusive, IL1B secr inh inconclusive, TDP1 cell noCPT 18.4µM, ELG1 repair inh 16.4µM
Cc1ccc(CN2C(=O)N/C(=C\c3ccc(N4CCOCC4)cc3)C2=O)cc1	VP16 counter 11µM, TDP1 cell noCPT inconclusive, ELG1 repair inh inconclusive
Cc1onc(-c2c(Cl)cccc2Cl)c1C(=O)c1ccccc1	DT40 TDP1 CPT 23.1µM, TDP1 cell noCPT 20.6µM
COc1ccc(CCNC(=O)c2ccccc2C(=O)NCCc2ccc(OC)c(OC)c2)cc1OC	none (no result: VP16 counter, RORgamma inh, ELG1 repair inh)
O=C(C[C@H]1C(=O)N(C2CCCCC2)C[C@@H]1Cc1ccccc1)Nc1ccccc1	DT40 TDP1 CPT inconclusive, IL1B secr inh inconclusive, TDP1 cell noCPT 16µM
O=C(Nc1ccc2c3c(cccc13)CC2)c1ccc(Br)o1	VP16 counter inconclusive, DT40 TDP1 CPT inconclusive, TDP1 cell noCPT inconclusive, RORgamma inh inconclusive, ELG1 repair inh inconclusive
CCOC(=O)C1CCN(C(=O)Cn2ncc3c4ccccc4n(Cc4ccc(F)cc4)c3c2=O)CC1	DT40 TDP1 CPT 3.26µM, TDP1 cell noCPT 1.84µM (no result: VP16 counter, IL1B secr inh, RORgamma inh, ELG1 repair inh)
CCCN1C(=O)/C(=C/c2ccc(N3CCOCC3)cc2)NC1=S	VP16 counter 7.9µM, DT40 TDP1 CPT inconclusive, TDP1 cell noCPT 15µM, RORgamma inh 4µM
CCOc1cccc(CNCCCSc2nnnn2C)c1	none (no result: VP16 counter, IL1B secr inh, RORgamma inh, ELG1 repair inh)
CN1c2ccccc2C(C)(C)[C@]12C=Cc1cc(O)ccc1O2	VP16 counter 15.8µM, DT40 TDP1 CPT 2.59µM, TDP1 cell noCPT 7.31µM
O=[N+]([O-])c1cc(-c2nc(-c3ccccc3)no2)ccc1NC1CCCC1	none (no result: VP16 counter, IL1B secr inh, RORgamma inh, ELG1 repair inh)
O=C(Nc1ccc(N2CCOCC2)c2nonc12)C1CCCC1	DT40 TDP1 CPT 18µM, TDP1 cell noCPT 26µM, ELG1 repair inh inconclusive
CCOc1ccc(OC(=O)c2c(-c3ccccc3Cl)noc2C)cc1	DT40 TDP1 CPT inconclusive, TDP1 cell noCPT 20.6µM (no result: VP16 counter, IL1B secr inh, RORgamma inh, ELG1 repair inh)
Cc1nn(-c2cc(C)c3ccccc3n2)c2c1C1C(C2)C1(C)C (stereo unspecified)	VP16 counter 18µM, DT40 TDP1 CPT 18µM, TDP1 cell noCPT inconclusive, RORgamma inh 0.71µM
COc1ccc(C(=O)OCC(=O)Nc2ccc(Cl)c(C(F)(F)F)c2)c(OC)c1OC	VP16 counter inconclusive, DT40 TDP1 CPT 21µM, TDP1 cell noCPT 21µM, ELG1 repair inh inconclusive
CCC(=Nc1ccccc1OC)C1=C(O)CC(c2ccccc2)CC1=O (stereo unspecified)	DT40 TDP1 CPT 6.5µM, TDP1 cell noCPT 5.8µM, RORgamma inh inconclusive
O=C1/C(=C/c2ccc([N+](=O)[O-])cc2)CCC1C1CCCC1 (stereo unspecified)	ELG1 repair inh inconclusive
O=C(COc1ccc(NS(=O)(=O)c2ccc(F)cc2)cc1)N1CCOCC1	none

Screening data from PubChem BioAssay.
